PubChem BioAssay (NCI)
About 79,000 compounds went through this panel and 15% of them were active in at least one assay; those are over-represented in the sample as a whole. Values without a mark were called inactive. The source made the active and inactive calls. No stated cut-off is given here; in the data, active means growth inhibition above about 70%; inactive means the rest. Where a SMILES comes first, the peptide text is derived from it. [ ]: non-standard residue; d: D form. The star is where a group is joined. Cbz = O=C(OCc1ccccc1)*; Nva = CCC[CH](N)C(=O)O

What was measured:
[1] = NCI Yeast Anticancer Drug Screen. Data for the rad50 strain (AID 155);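 further: 0% = growth of vehicle-only cultures of the same strain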; conditions: S. cerevisiae rad50 strain growth inhibition, stronger effect = higher value; at 50.0 µM unless noted
Procedure, shortened: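 Inhibition values express reduced yeast growth in compound-treated cultures relative to vehicle-treated controls.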

[2] = NCI Yeast Anticancer Drug Screen. Data for the mec2-1 strain (AID 157); conditions: S. cerevisiae mec2-1 strain, stronger effect = higher value; at 50.0 µM unless noted
Procedure, shortened: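 Compounds were applied to mec2-1 yeast cells. Their growth was then compared with that of vehicle-treated cultures to give growth inhibition.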

[3] = NCI Yeast Anticancer Drug Screen. Data for the sgs1 mgt1 strain (AID 161);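 further: 0% = growth of cultures given vehicle only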; conditions: S. cerevisiae sgs1 mgt1 strain, stronger effect = higher value; at 50.0 µM unless noted
Procedure, shortened: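 Percent growth inhibition was derived by comparing compound-exposed mutant yeast with vehicle-exposed cultures. The strain carries alterations in DNA damage repair.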

[4] = NCI Yeast Anticancer Drug Screen. Data for the cln2 rad14 strain (AID 165);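 further: 0% = growth equal to vehicle treated cultures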; conditions: S. cerevisiae cln2 rad14 strain, stronger effect = higher value; at 50.0 µM unless noted
Procedure, shortened: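 Strain: cln2 rad14 yeast, altered in cell cycle control and DNA damage repair. Read-out: growth inhibition vs vehicle.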

[5] = NCI Yeast Anticancer Drug Screen. Data for the bub3 strain (AID 167); conditions: S. cerevisiae bub3 mutant strain, stronger effect = higher value; at 50.0 µM unless noted
Procedure, shortened: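 Steps: expose the mutant yeast strain to compound; grow alongside vehicle-treated cultures; measure growth; express inhibition against the vehicle cultures.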

[6] = NCI Yeast Anticancer Drug Screen. Data for the mlh1 rad18 strain (AID 175); conditions: S. cerevisiae mlh1 rad18 strain growth inhibition, stronger effect = higher value; at 50.0 µM unless noted
Procedure, shortened: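 A repair-deficient yeast strain is exposed to test compound, and growth is scored relative to vehicle-treated controls.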

Compound | growth inhibition [1] | growth inhibition [2] | growth inhibition [3] | growth inhibition [4] | growth inhibition [5] | growth inhibition [6]
CNNC(=O)C(O)C(C)(C)CO (stereo unspecified) | -4.45% | 8.5% | -4.3% | 20.1% | 6.5% | 9.8%
Cc1ccc(S(=O)(=O)NC(=O)NC(C)C(=O)O)cc1 (stereo unspecified) | -1.15% | -5.65% | -13.2% | 0.2% | 2.5% | -7.65%
Cn1ncc2c(NC(C)(C)CC(C)(C)C)ncnc21 | 21.1% | 7.95% | 1.05% | 1.55% | 45.4% | 16.8%
O=C(CCCC1CCCCC1)OC1CCCCC1 | 5.3% | 8.4% | 8.7% | -8.05% | -3.9% | -1.3%
O=[N+]([O-])c1cccc(/C=N/Nc2ccc(S(=O)(=O)O)cc2)c1 | 18.6% | 19.3% | -1.9% | 2.5% | 12.7% | 39.2%
COC(=O)c1[nH]nc(-c2ccccc2)c1N | 11% | 2.95% | -12.8% | -51.8% | 17.4% | 1.9%
O=C(NCCCCCSC(=O)c1ccccc1)c1ccccc1 | -0.35% | 4.6% | 7.95% | 13.8% | 15.7% | -4%
CCCCC(NC(=O)C(C)NC(=O)OCc1ccccc1)C(=O)O (stereo unspecified) | 2% | 6.3% | 3.4% | 4.75% | 12.8% | -9.6%
C=CCSc1cccc(C)c1 | -19.4% | 14.9% | -12.6% | -25.6% | -14.1% | -16.1%
COc1ccc(C(=O)Oc2ccccc2C(C)=O)cc1 | -2.65% | -7.05% | 0.7% | -24.6% | -5.6% | -12.8%
N#CC(NNC(=O)Cc1ccccc1)c1ccc(O)cc1 (stereo unspecified) | -18.1% | -22.6% | -37.1% | -7.05% | -25.6% | -32.5%
CCOC(=O)CSCC(=O)OCC | 3.6% | -9% | -17.2% | 8.45% | -9.4% | -4.65%
CCC(CC)C(=O)NCCNC(=O)C(CC)CC | 5.45% | -0.9% | 14.2% | -30.1% | -10.6% | -17.2%
CC1=NN(C(=O)CC(=O)Nc2ccc(C)cc2)C(=O)C1N=Nc1ccc(S(=O)(=O)c2ccc(N=NC3C(=O)N(C(=O)CC(=O)Nc4ccc(C)cc4)N=C3C)cc2)cc1 (stereo unspecified) | 49.8% | 36% | 36.8% | 21.2% | -1.2% | 39.6%
CC(C)C(=O)NCC[C@@H](CNC(=O)OC(C)(C)C)NC(=O)OC(C)(C)C | 20.1% | -3.1% | 38.6% | -3.85% | 28.7% | 34.5%
COc1ccc2c(c1[N+](=O)[O-])CC[C@@H]1[C@@H]2CC[C@]2(C)C(=O)CC[C@@H]12 | 20.9% | 21.1% | 0% | 37% | 12.1% | -30.9%
C=C1N(C=O)C(C)(C)N(O)C1(C)C | 16.7% | 15.7% | 15.6% | 28.1% | 12.2% | 10.9%
CC(=O)OC(CCC1CO1)OC(C)=O (stereo unspecified) | 0.65% | 11.6% | -0.2% | -7.65% | 15.2% | -0.1%
CCCC(=O)OCC1OC(n2cc(F)c(=O)[nH]c2=O)CC1OC(=O)CCC (stereo unspecified) | 4.1% | 7.9% | 13.9% | -4.3% | -13.9% | 10.2%
Cc1cccc(NC(=O)C(=O)C(C(=O)c2ccc3ccccc3c2)C2OC(=O)c3ccccc32)c1C (stereo unspecified) | -3.95% | 4.75% | 13.5% | -59.5% | 5.75% | -6.75%
CC1(C)CC(=O)C=C(n2ccccc2=O)C1 | 2.7% | -5.3% | 0.15% | 7.5% | -19.8% | -1.8%

Compound | growth inhibition [1] | growth inhibition [2] | growth inhibition [3] | growth inhibition [4] | growth inhibition [5] | growth inhibition [6]
CCN(CC)CCCC(C)NCC1C(O)CCC2CN3CCc4c([nH]c5ccccc45)C3CC21 (stereo unspecified) | 23.8% | 9.45% | 25.2% | 23.6% | 18.6% | 25.1%
CN(C)S(=O)(=O)c1ccccc1C(O)(c1ccccc1)c1ccccc1 (tested in a mixture with another compound) | 35.1% | 8.7% | -7.75% | -4.55% | 15.2% | 32.4%
CSC(=NC(=O)c1ccccc1)SCCSC(=NC(=O)c1ccccc1)SC | 6.45% | -7.35% | 2.8% | 33.6% | -3.65% | 6.35%
COc1ccc([N+](=O)[O-])cc1N(C)C | 19.1% | 17.4% | 13.6% | 9% | -14.2% | 4.55%
Cc1cc(Cl)ccc1NC(=O)CC/C(CC(=O)C(C)C)=N\NC(=O)C[n+]1ccccc1 | -43.9% | 3.45% | -20.4% | -15.2% | -30.6% | -32.8%
Cc1ccc(Nc2ccc(C)cc2[N+](=O)[O-])cc1 | 18.3% | -2.25% | 32.9% | 15.1% | 31.6% | 17.6%
CCCCCC(=O)NNC(=O)CCCCC | 7.35% | 13.8% | 7.2% | -4.95% | -21.8% | 15.1%
CC(=O)OCC(OC(C)=O)C(OC(C)=O)C(/C=N/N(C(C)=O)S(=O)(=O)c1ccc(/C=C2\NC(=O)NC2=O)cc1)OC(C)=O (stereo unspecified) | -42.5% | -23.6% | -34.6% | -2.45% | -18.9% | -25.6%
Clc1ccc(/C=N\OCc2ccc(Cl)c(Cl)c2)cc1Cl | -9.85% | -13.1% | 2.1% | -17.9% | -4.85% | -5.25%
CCCC(NC(=O)OCc1ccccc1)C(=O)NC(CC(C)C)C(N)=O (stereo unspecified) (Cbz-[Nva]-Leu-NH2; configuration not given here) | 12.9% | 2.35% | 5% | 22.2% | 6.55% | 5.15%
COC(=O)C1CCCC1 | 3.75% | -44% | 16.2% | 9.4% | -2.8% | 22.6%
Cn1c(NN)nc2ccccc2c1=O | -33.7% | -3.25% | -26.9% | 5.55% | -16.9% | -27.8%
COc1cccc(C)c1O | 9.8% | -7.35% | -7.8% | 6.55% | 20.6% | 3.3%
COc1ccc(C2S/C(=C\c3ccc(OC)cc3OC)C(=O)N2NC(=O)Cc2ccccc2)cc1 (stereo unspecified) | -4.3% | -50.6% | 2.4% | -59.6% | -14.1% | 5.05%
COc1ccc2nc(C(=O)c3ccccc3)c(C)cc2c1 | 8.4% | -28.5% | -10.7% | 1.8% | -10.9% | -13.2%
Cc1ccccc1C(=O)NCC(=O)O | 10.8% | -28.1% | 8.2% | 3.65% | -4.1% | 12.3%
O=C(O)CCNc1ccc(Cl)cc1[N+](=O)[O-] | 25.8% | 26.8% | 30.4% | 16.1% | 34.9% | 25.8%
CCCCCCCCCCCC[N+](C)([O-])CCCCCC[N+](C)([O-])CCCCCCCCCCCC (stereo unspecified) | 96.2% (active) | 98.7% (active) | 97.8% (active) | 96.5% (active) | 96.5% (active) | 97% (active)
[N-]=[N+]=NC1(N=[N+]=[N-])C(=O)Nc2ccccc2C1=O (stereo unspecified) | 15.5% | 14.8% | 2.55% | 3.65% | -10.2% | 12.6%
COC(NC(=O)Nc1ccccc1C)(C(F)(F)F)C(F)(F)F | -12.3% | -22.4% | -34.4% | 2.8% | -24.4% | -12.8%
